Dicer inh: human Dicer pre-microRNA cleavage inhibition. cat-ELCCA pre-miR-21 Dicer processing, chemiluminescence; active compounds read high. actives 6% (n = 47,000). z-score at 25 µM. Q9UPY3. AID 1347074; in the data active = z-score above about 3, passing the limit was not always enough;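 also: plate controls were vehicle for no effect and no enzyme for full effect; higher signal means more uncleaved substrate so more Dicer inhibition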
* hit, by the source's call. The entries come from a sample that favours hits as a whole.

SMILES	Dicer inh
Clc1ccccc1CN1CCN(Cc2cccnc2)CC1	1.4
CCOC(=O)COc1ccc2c(=O)c(Oc3ccc(C(C)(C)C)cc3)coc2c1	-0.02
CCCCNC(=S)N(CCC#N)C1CCCCC1	-0.62
CC(C)CC1Oc2ccccc2C2CC(c3ccccc3O)=NN12 (centres undefined)	5.3*
O=C(CSc1nnc2c(n1)[nH]c1ccccc12)Nc1nnc(-c2ccccc2)s1	-0.6
Nc1n[nH]c(-c2ccccc2)c1-c1ccccc1	3.5*
CCOc1ccccc1C1C(C(=O)OC)=C(C)NC2=C1C(=O)c1ccccc12 (centres undefined)	0.84
COc1ccc(C2C(C(=O)OC(C)C)=C(C)Nc3nc4ccccc4n32)c(OC)c1 (centres undefined)	-1.1
Cc1nc(N)nc(N/N=C/c2ccccn2)n1	1.4
COc1ccc(C=Nc2cccc(NC(=O)c3ccccc3O)c2)cc1	1.9
CCOC(=O)Cc1n[nH]c(=O)[nH]c1=O	-0.76
CN(C)/C=C/C=C1\N=C(c2ccccc2)OC1=O	0.68
O=C1CCCC2=C1C(c1ccc(O)c(Cl)c1)C1=C(CCCC1=O)N2	0.1
CCOC(=O)C1=C(C)N(c2ccc(C)c(C)c2)C(=O)C1	9.8
Cc1c(C(=O)O)nnn1-c1cc(C(F)(F)F)cc(C(F)(F)F)c1	-0.01
OC1CCSc2ccc(Cl)cc21 (centres undefined)	-0.31
O=C(O)C1c2ccccc2Oc2ccccc21	0.95
CCCc1nnc2c3c4c(sc3ncn12)CC(C)CC4 (centres undefined)	4.8*
O=C1C=CC(=O)C(CCC2=CC(=O)C=CC2=O)=C1	0.71
Cc1occc1C(=O)Nc1ccc(N(C)C)cc1	0.12
Cc1ccc(C(=O)O)cc1-n1cccc1	-0.63
CN(C)c1ccc(C2CC(=O)C3=C(C2)Nc2ccccc2NC3c2ccccc2)cc1 (centres undefined)	4.8*
CC1(C)Cc2cc3c(cc2C(SCc2ccccc2)=N1)OCCO3	-0.25
O=C(O)c1cc(-c2cc(C(=O)O)c3ccccc3n2)nc2ccccc12	0.45
O=C1c2cccc3c(N4CCOCC4)ccc(c23)C(=O)N1c1cc(Cl)ccc1O	8.3*
SMILES	Dicer inh
Cc1cc(S(=O)(=O)Oc2c(Cl)cccc2Cl)cc(C)c1F	-0.24
CCc1ccnc(NS(=O)(=O)c2ccc(C)c(Cl)c2)c1	0.91
O=C(c1ccc([N+](=O)[O-])cc1)c1ccc2c(c1)CCC2	3.6*
CCO/C=C1/SC(=S)N(c2cc(OC)cc(C(F)(F)F)c2)C1=O	-2.2
COc1ccc(C(=O)Oc2cccc3cccnc23)cc1OC	2.1
COc1ccc(OC)c(-c2sccc2CC(=O)O)c1	3.8*
COCCOC(=O)c1c(C)oc2ccc(OC(=O)c3ccco3)cc12	1.3
CN(C)/C=C/C=C/C=C1\c2ccccc2-c2ccc([N+](=O)[O-])cc21	-0.95
OC(CNCCNc1ncccc1C(F)(F)F)COc1ccc(Cl)c(Cl)c1 (centres undefined)	-0.79
O=S(=O)(NCc1ccccn1)c1cccc2ccccc12	-0.32
C=CCOC(=O)c1sc(N2C(=O)c3oc4ccc(F)cc4c(=O)c3C2c2ccc(F)cc2)nc1C (centres undefined)	0.74
CCOC(=O)C(=O)Nc1nc2ccc(S(C)(=O)=O)cc2s1	5.8*
CC(C)c1ccc(C(=O)CC2(O)C(=O)N(C)c3ccccc32)cc1 (centres undefined)	1.7
CC1CCc2c(sc3ncn(CC(=O)O)c(=O)c23)C1 (centres undefined)	2.9
CCOC(=O)c1c(NCc2cc(OC)ccc2O)sc2c1CCC2	4.1*
Brc1ccc2c(c1)CN(Cc1ccccc1)CO2	4.5*
CCN1CCN(C2=NS(=O)(=O)c3ccccc32)CC1	0.21
NS(=O)(=O)c1ccc(CCNS(=O)(=O)c2ccc(Cl)cc2)cc1	3.4*
CC(C)(C)c1ccc(-c2nnc(NC(=O)C(Cl)(Cl)Cl)s2)cc1	-0.32
Cn1c(Oc2ccc(Br)cc2)nc2c1c(=O)n(Cc1ccc(Br)cc1)c(=O)n2C	1.2
Cc1cc(C)cc(OCc2nc(Cc3ccc(Cl)cc3)no2)c1	-0.85
CN1C(=O)C2(/C(=C(/O)c3ccccc3)C(=O)C(=O)N2CCCN2CCOCC2)c2ccccc21 (centres undefined)	5.3*
Cc1ccc(Nc2nc(-c3ccccc3)cs2)nc1	2.1
COC(=O)CSc1cc(C)nc(N)n1	-0.59
CC(C(=O)NNS(=O)(=O)c1ccc(Cl)cc1)n1nnc(-c2cc(C(F)(F)F)cc(C(F)(F)F)c2)n1 (centres undefined)	-0.42

Assay outcomes: PubChem, Center for Chemical Genomics, University of Michigan
